# Laboratory results: the supplement of paper PMC3545927
# Some of the results follow. The true hit rate is not given.
# Target: furin, P09958
# Experiment: furin cleavage Z-score vs untreated control; higher = more cleavage, active = 3.5 or more, inactive = 1 or less, 8 variable residues between constant flanks
# Procedure, shortened: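 The cleavage Z-score was derived for purified furin acting on 8-mer peptides held on magnetic beads and fused to a cDNA oligonucleotide. Digests lasted 7.5, 15 or 30 min at 1:10 enzyme:substrate in 50 mM HEPES pH 7.5 with CaCl2 and NaCl. Sequencing counts of released DNA, log-transformed against furin-free reactions, were lowess-adjusted and scaled by median absolute deviation.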
# furin, P09958, sequence (P09958 whole entry): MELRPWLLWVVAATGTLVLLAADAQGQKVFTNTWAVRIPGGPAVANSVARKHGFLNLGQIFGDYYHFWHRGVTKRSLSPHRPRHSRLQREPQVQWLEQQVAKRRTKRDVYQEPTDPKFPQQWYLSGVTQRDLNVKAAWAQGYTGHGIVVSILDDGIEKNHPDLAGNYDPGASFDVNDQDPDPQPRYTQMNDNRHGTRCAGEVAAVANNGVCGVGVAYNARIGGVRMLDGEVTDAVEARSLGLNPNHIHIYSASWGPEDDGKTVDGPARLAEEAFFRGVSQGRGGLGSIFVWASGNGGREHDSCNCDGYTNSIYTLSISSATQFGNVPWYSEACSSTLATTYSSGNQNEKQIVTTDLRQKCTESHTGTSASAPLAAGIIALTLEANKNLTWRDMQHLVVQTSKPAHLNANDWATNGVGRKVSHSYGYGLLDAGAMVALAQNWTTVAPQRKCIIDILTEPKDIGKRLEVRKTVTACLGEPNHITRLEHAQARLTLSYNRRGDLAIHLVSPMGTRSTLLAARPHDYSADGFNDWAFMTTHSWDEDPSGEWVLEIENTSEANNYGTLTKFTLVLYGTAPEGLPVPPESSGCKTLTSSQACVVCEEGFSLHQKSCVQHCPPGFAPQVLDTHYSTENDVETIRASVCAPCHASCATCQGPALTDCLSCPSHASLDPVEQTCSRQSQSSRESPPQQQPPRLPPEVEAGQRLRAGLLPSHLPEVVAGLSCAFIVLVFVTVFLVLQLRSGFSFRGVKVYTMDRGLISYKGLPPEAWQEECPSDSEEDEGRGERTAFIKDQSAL
Sequence,furin cleavage Z-score (7.5 min),furin cleavage Z-score (15 min),furin cleavage Z-score (30 min)
CACAWYELTPAGNASASA [HC923],-0.0785 (inactive),0.676 (inactive),-1.48 (inactive)
CARFRRGARSAGNASASA [FS-1703],10.1 (active),10.3 (active),8.23 (active)
CAEVVTSTKVAGNASASA [HC2234],0.581 (inactive),0.63 (inactive),-0.359 (inactive)
CARMVRSVKVAGNASASA [FS-1754],3.01,4.69 (active),6.85 (active)
CARTTRSVVHAGNASASA [FS-2837],-0.34 (inactive),0.171 (inactive),0.71 (inactive)
CARELRNVGVAGNASASA [FS-1695],-1.56 (inactive),0.756 (inactive),-0.781 (inactive)
CARFRRGLDNAGNASASA [FS-1704],10.1 (active),8.75 (active),7.17 (active)
CARMTRSVDNAGNASASA [FS-2396],10.7 (active),10.3 (active),7.86 (active)
CAMHECSQHLAGNASASA [HC1695],0.819 (inactive),2.72,1.59
CAFQVAHLHAAGNASASA [HC772],-0.105 (inactive),-0.994 (inactive),-1.62 (inactive)
CAEVVTSMWVAGNASASA [HC2206],0.942 (inactive),-0.688 (inactive),-0.185 (inactive)
CACTANHDSPAGNASASA [HC1268],-0.651 (inactive),-0.843 (inactive),-2.03 (inactive)
CADLLEDNVTAGNASASA [HC1433],0.275 (inactive),-2.11 (inactive),-1.66 (inactive)
CAGNLPGCSFAGNASASA [HC244],-0.0639 (inactive),0.93 (inactive),-0.123 (inactive)
CAMEECSQHCAGNASASA [HC1780],1.81,-0.183 (inactive),1.82
CARPKRSHHCAGNASASA [FS-2399],4.25 (active),6.93 (active),6.58 (active)
CALPFRSKRQAGNASASA [FS-684],9.98 (active),10.9 (active),7.98 (active)
CALHKREKRQAGNASASA [FS-1023],13.9 (active),12.1 (active),10.2 (active)
CARPKRKGKCAGNASASA [FS-1761],0.0893 (inactive),0.774 (inactive),1.28
CARPKRSKRQAGNASASA [FS-1068],12.3 (active),11.8 (active),9.11 (active)
CAYSALHKRQAGNASASA [FS-1505],1.15,-1.98 (inactive),1.13
CAQYFLTRVEAGNASASA [HC584],-0.544 (inactive),-0.576 (inactive),0.581 (inactive)
CADHLEFWEGAGNASASA [HC937],0.211 (inactive),-1.35 (inactive),0.811 (inactive)
CATVPCHRPSAGNASASA [HC2318],-1.23 (inactive),0.611 (inactive),0.585 (inactive)
CASFGSSSTSAGNASASA [HC1336],-0.845 (inactive),-1.34 (inactive),0.561 (inactive)

Sequence,furin cleavage Z-score (7.5 min),furin cleavage Z-score (15 min),furin cleavage Z-score (30 min)
CAPCGIVPAKAGNASASA [HC407],0.926 (inactive),0.441 (inactive),0.898 (inactive)
CAITPCSGSWAGNASASA [HC1824],-0.759 (inactive),-0.739 (inactive),-0.66 (inactive)
CARPKRRKPRAGNASASA [FS-3017],6.7 (active),9.47 (active),8.98 (active)
CAEVITSTWVAGNASASA [HC2184],-0.201 (inactive),-0.151 (inactive),0.767 (inactive)
CAMEECKQHLAGNASASA [HC31],0.641 (inactive),0.811 (inactive),0.523 (inactive)
CARSACQRQKAGNASASA [HC1392],0.38 (inactive),-0.49 (inactive),1.17
CADIHRNKRKAGNASASA [FS-408],0.37 (inactive),0.486 (inactive),2.04
CARSARRKRKAGNASASA [FS-1610],9.41 (active),11.4 (active),7.56 (active)
CADVPCHRPSAGNASASA [HC2311],0.698 (inactive),1.24,0.271 (inactive)
CACVWRRKRKAGNASASA [FS-324],4.9 (active),7.08 (active),5.25 (active)
CADVPRRKRKAGNASASA [FS-1316],7.09 (active),7.66 (active),8.13 (active)
CAPREVPCHRAGNASASA [HC2439],-1.48 (inactive),1.55,-0.302 (inactive)
CAWDVVCCSMAGNASASA [HC2108],0.349 (inactive),-0.375 (inactive),0.29 (inactive)
CARGPRARRSAGNASASA [FS-855],7.87 (active),7.54 (active),4.95 (active)
CARGPRRASAAGNASASA [FS-1711],-0.617 (inactive),-0.431 (inactive),-0.848 (inactive)
CARGPRRRRSAGNASASA [FS-856],11.2 (active),10 (active),7.78 (active)
CADSGGARRSAGNASASA [FS-226],-0.625 (inactive),-0.697 (inactive),-0.757 (inactive)
CASTPCSASLAGNASASA [HC2557],0.819 (inactive),0.0223 (inactive),0.939 (inactive)
CARAKRFASLAGNASASA [FS-2635],4.64 (active),6.47 (active),8.89 (active)
CARAKRFVSIAGNASASA [FS-1993],4.74 (active),4.17 (active),5.92 (active)
CARAKRVSWDAGNASASA [FS-1681],-0.617 (inactive),0.099 (inactive),0.302 (inactive)
CARAKRFLRKAGNASASA [FS-1992],4.11 (active),4.74 (active),7.62 (active)
CASTPCSAVLAGNASASA [HC2550],-1.46 (inactive),-0.0198 (inactive),-0.52 (inactive)
CARAKRNAVLAGNASASA [FS-2545],6.45 (active),7.8 (active),6.91 (active)
